# Measurements reported in PMC4336329 (PLoS ONE, 2015).
# About 14,000 (4.5%) of roughly 310,000 compounds showed an effect of 50% or more. Effects have a minus sign here. This excerpt belongs to a sample that is enriched for strong results.
# Molecular target: human ether-à-go-go-related gene (hERG) potassium channel (human, UniProt Q12809)
# Experiment: primary screen, population patch clamp on CHO cells stably expressing hERG; higher = less effect of the substance
# 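Also: peak tail current of the secondary pulse compared with the same well before compound.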
# human ether-à-go-go-related gene (hERG) potassium channel, sequence (Q12809 whole entry, looked up): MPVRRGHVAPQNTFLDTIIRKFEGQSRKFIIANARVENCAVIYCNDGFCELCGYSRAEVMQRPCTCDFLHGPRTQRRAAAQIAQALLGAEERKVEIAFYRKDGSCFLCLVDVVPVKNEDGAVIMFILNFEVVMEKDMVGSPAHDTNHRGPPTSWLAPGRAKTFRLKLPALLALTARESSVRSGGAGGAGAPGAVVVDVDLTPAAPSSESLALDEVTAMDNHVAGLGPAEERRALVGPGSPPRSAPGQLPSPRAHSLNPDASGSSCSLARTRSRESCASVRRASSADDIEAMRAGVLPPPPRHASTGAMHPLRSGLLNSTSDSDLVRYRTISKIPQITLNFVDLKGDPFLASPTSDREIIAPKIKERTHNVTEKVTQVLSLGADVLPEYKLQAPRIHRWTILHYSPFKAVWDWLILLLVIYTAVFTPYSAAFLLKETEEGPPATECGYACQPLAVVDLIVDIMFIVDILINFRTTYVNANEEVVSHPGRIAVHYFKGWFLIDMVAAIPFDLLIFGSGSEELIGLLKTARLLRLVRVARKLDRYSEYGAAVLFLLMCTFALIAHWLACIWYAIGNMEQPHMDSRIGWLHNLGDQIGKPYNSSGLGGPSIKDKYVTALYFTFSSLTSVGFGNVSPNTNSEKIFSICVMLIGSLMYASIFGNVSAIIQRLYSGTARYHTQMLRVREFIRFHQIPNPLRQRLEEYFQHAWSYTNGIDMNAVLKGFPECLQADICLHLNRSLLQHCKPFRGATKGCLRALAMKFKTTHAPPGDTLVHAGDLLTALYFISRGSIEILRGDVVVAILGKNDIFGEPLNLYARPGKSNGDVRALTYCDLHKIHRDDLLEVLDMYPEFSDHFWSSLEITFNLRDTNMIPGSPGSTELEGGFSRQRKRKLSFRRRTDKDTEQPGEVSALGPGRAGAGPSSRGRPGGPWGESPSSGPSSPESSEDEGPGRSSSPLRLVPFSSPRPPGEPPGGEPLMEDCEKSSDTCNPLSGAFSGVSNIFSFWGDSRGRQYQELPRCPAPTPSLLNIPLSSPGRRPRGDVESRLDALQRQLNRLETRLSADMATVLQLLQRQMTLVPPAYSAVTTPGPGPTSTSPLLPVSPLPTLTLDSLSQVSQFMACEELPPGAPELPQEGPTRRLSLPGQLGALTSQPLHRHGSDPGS
row,SMILES,"hERG current change (%, negative = inhibition) at 10uM [%]"
1,c1ccc2c(NC3CCCC3)nnc(NC3CCCC3)c2c1,-74.9
2,Cc1ccc(NC(=O)C2C3C=CC4(O3)C2C(=O)N(CCCN2CCCCC2)C4C(=O)NC2CCCCC2)cc1Cl (centres unmarked),16.3
3,O=C(CNC(=O)c1cccs1)NCC(=O)OCc1ccc(F)cc1,-13.1
4,Cc1csc(NC(=O)c2ccc(C)s2)n1,6.99
5,Cc1ccc(C(C)C)c(Oc2nnnn2-c2ccccc2)c1,14.2
6,CC1(C)Cc2c(sc(NC(=O)c3ccc(S(=O)(=O)N4CCCC4)cc3)c2C#N)C(C)(C)N1,-8.79
7,NC(=O)C1CCN(C2=C(NS(=O)(=O)c3ccc(Cl)cc3)C(=O)c3ccccc3C2=O)CC1,-38.3
8,Cc1ccccc1CN1C[C@@H]2C[C@@H](c3cn(C)nc3-c3ccccc3)N3CCC[C@@]23C1=O,3.15
9,Cc1cc(Oc2nnnn2-c2ccccc2)ccc1Cl,-15.3
10,CC(C)CN(CC(C)C)C(=O)c1cc2c(=O)n3ccccc3nc2s1,7.12
11,O=C(Nc1cccc([N+](=O)[O-])c1)C1COc2ccccc2O1 (centres unmarked),-86.3
12,Cn1nnnc1SCCNCc1ccccc1OCc1ccccc1,-9.36
13,O=C(NCc1ccncc1)c1ccc(Cl)c(S(=O)(=O)N2CCOCC2)c1,12.4
14,COc1cc2c(cc1OC)-c1cc(NC3CC3)nc(=O)n1CC2,-24.8
15,O=S1(=O)c2cccc3cccc(c23)N1Cc1nnc(-c2ccccc2Br)o1,-9.83
16,Br.COc1cccc(C(=O)CN2C3=NCCCN3c3ccccc32)c1,-68.1
17,Cc1ccc(CN2CCN(CC(=O)N/N=C/c3ccc(C)o3)CC2)cc1,-64.2
18,C=CCOc1ccccc1CNCc1cccnc1.Cl,12.6
19,CCOc1ccc(CN2CCCC(CO)(Cc3ccccc3F)C2)cc1 (centres unmarked),-64.8
20,COc1ccc(N2CCN(C(=O)Cn3ncc4c([nH]c5ccccc54)c3=O)CC2)cc1,9.02
21,CNc1oc(-c2ccc(Cl)cc2)nc1C#N,-4.17
22,CCCc1cc(=O)oc2cc(OCC(=O)N3CCN(C(=O)C4COc5ccccc5O4)CC3)ccc12 (centres unmarked),-65.9
23,CC(=O)NC1=C(Nc2ccc(N(C)C)cc2)C(=O)c2ccccc2C1=O,-9.79

row,SMILES,"hERG current change (%, negative = inhibition) at 10uM [%]"
1,COc1ccc(N2CCN(C(=O)c3ccc(OCc4c(C)noc4C)c(OC)c3)CC2)cc1,6.01
2,CCCCN(C(=O)C1CCC1)c1c(N)n(CC(C)C)c(=O)[nH]c1=O,1.74
3,C=CCNc1nc(C(=O)OCC)nc2ccccc12,11.1
4,O=C(NCCC(=O)N1CCN(c2cccc(Cl)c2)CC1)c1ccc(Br)cc1,-55
5,CCCCCCn1c(N(CC)CC)nc2c1c(=O)[nH]c(=O)n2C,-63.6
6,CCCNC(=O)C(Cc1cccc(C#N)c1)NC(=O)c1cccc([N+](=O)[O-])c1 (centres unmarked),-10.2
7,O=C(CSc1nc2ccccc2c(=O)n1Cc1ccco1)NCCN1C(=O)CSC1=O,-61.4
8,Cc1ccc(SC2=C(C(=O)O)CCCC2)cc1,4.25
9,CCN(CC)S(=O)(=O)c1ccc(C(C)NC(=O)C2CCCN2C(=O)c2cccs2)cc1 (centres unmarked),-15.5
10,CC(=O)N=c1c(C#N)cc2c(=O)n3ccccc3nc2n1CCCOC(C)C,-13.6
11,CCOc1ccc(C(C)=O)cc1CSc1nnc(-c2ccncc2)n1CCOC,-0.498
12,Nc1c(Cl)ncnc1NCCc1ccc(O)cc1,9.93
13,N#Cc1nc(-c2ccc(OCc3ccccc3)cc2)oc1NCc1ccco1,7.75
14,CCN(CC)CCNC(=O)c1cc2cc3ccc(OC)cc3nc2o1,-18
15,Cn1c(COc2ccccc2O)[n+](C)c2ccccc21.[Br-],15.8
16,O=[N+]([O-])c1ccc(S(=O)(=O)NCCc2cn3ccccc3n2)cc1,-40.6
17,O=C(c1ccccc1OCc1ccccc1Br)N1CCN(c2ncccn2)CC1,-37.2
18,O=C(COc1ccc(Cl)cc1)NCc1nnc2c3ccccc3c(-c3ccccc3)nn12,-66.9
19,COC(=O)c1cccc(NCN2C(=O)c3ccccc3C2=O)c1,1.11
20,C=CCn1c(SCC(=O)NCC(c2ccccc2)N(C)C)nnc1C1CCCCC1 (centres unmarked),8.62
21,CCN(CC)S(=O)(=O)c1cccc(-c2n[nH]c(=S)n2C)c1,-51.8
22,Cc1ccc2c(c1)nnn2C1CCN(C(=O)C23CC4CC(CC(C4)C2)C3)CC1,1.11
23,Cn1c(=O)cc(SCC(=O)NCCN2CCN(c3ccccc3F)CC2)c2cc(Cl)ccc21,-54.1

row,SMILES,"hERG current change (%, negative = inhibition) at 10uM [%]"
1,CCN1CCc2c(sc(N)c2C#N)C1,5.55
2,COc1ccccc1C(=O)N/C(=C\c1ccccc1)C(=O)NCc1ccco1,-38.1
3,O=C(NCCOc1nc(N2CCCCC2)nc(N2CCOCC2)n1)Nc1ccccc1,-0.098
4,O=C(C1=C(O)C(=O)N(c2ncccn2)C1c1ccc(Cl)cc1)c1ccco1 (centres unmarked),7.37
5,CCN1CCCC1CNC(=O)C(=O)NCCc1ccc(OC)c(OC)c1 (centres unmarked),-1.49
6,CCCCOc1ccc(Nc2cc(Cl)ccc2C(=O)O)cn1,23.5
7,CCOc1ccc(C(N)=O)cc1OC,6.13
8,Cc1cccc(N(CC(O)CN(C)C)S(=O)(=O)c2ccccc2)c1.Cl (centres unmarked),-63
9,CCOC(=O)c1cc2occc2n1CC(=O)Nc1ccc(OC)cc1OC,-15
10,CCN(Cc1cnn(C)c1)C(=O)c1ccc(OC2CCN(S(=O)(=O)N(C)C)CC2)cc1,19.1
11,Cc1cccn2c(=O)nc(SCC(=O)NCc3ccc4c(c3)OCO4)nc12,-27.1
12,CCN1CCc2nc3ccccc3c(C(=O)Nc3ccc(NC(C)=O)cc3)c2C1,10.2
13,O=C(NCc1cccnc1)NC1CC(=O)N(c2ccc3c(c2)OCCO3)C1 (centres unmarked),-0.536
14,CN(C)CCCn1c2c(c(SCC(=O)Nc3cccc4ccccc34)nc1=O)CCCC2,-45.6
15,Cc1ccc(C(=O)N2CCN(c3nc4ccccc4n3C)CC2)cc1,-70.3
16,Cc1csc(NC(=O)CSc2nnc(-c3ccccn3)n2-c2ccc(C)c(C)c2)n1,-78.5
17,COc1ccc(-c2nc(CSCC(=O)NC3CCN(Cc4ccccc4)CC3)c(C)o2)cc1OC,-40.9
18,Cn1c(N2CCC(C(N)=O)CC2)nc2c1c(=O)n(Cc1ccc(Cl)cc1)c(=O)n2C,-58.5
19,CSc1ccc(C(=O)C2CCCN(C(=O)CCCn3cncn3)C2)cc1 (centres unmarked),-40.5
20,Cc1cccc(-n2ncc3c(=O)[nH]c(SCC(=O)NCCC4=CCCCC4)nc32)c1,10.9
21,CC(NCC(O)c1ccc([N+](=O)[O-])cc1)C12CC3CC(CC(C3)C1)C2 (centres unmarked),-69.4
22,CN(C(=O)COC(=O)c1ccccc1Nc1ccccc1)C1CCS(=O)(=O)C1 (centres unmarked),-41.4
23,COc1cc(C(=O)NCCCN(C)C)ccc1OCC(=O)Nc1cccc(C(F)(F)F)c1,-59.1

row,SMILES,"hERG current change (%, negative = inhibition) at 10uM [%]"
1,O=C(NCC1CCCN(Cc2ccccc2F)C1)c1cccc(C(F)(F)F)c1 (centres unmarked),-52.1
2,COc1cc(CNC(C)c2ccccc2)cc(Cl)c1OCC(=O)Nc1ccccc1.Cl (centres unmarked),9.86
3,O=C(C1CCCC1)N1CCN(S(=O)(=O)c2ccc(F)cc2)CC1,15.9
4,COC(=O)Nc1ccc(S(=O)(=O)NCCCCCC(=O)O)cc1,-1.56
5,CCN(C(=S)NCCOC)c1cccc2ccccc12,8.8
6,COc1ccc(S(=O)(=O)NCC2CCCN(Cc3cn(C)nc3C)C2)cc1 (centres unmarked),8.1
7,Cc1cccc(-n2cc(CN3CCN(C(=O)c4ncn[nH]4)CC3)c(-c3cccc(F)c3)n2)c1,-16.5
8,COc1ccc(C(=O)Nc2ccc(Cl)c(Cl)c2)c(OC)n1,14.1
9,O=C(CCNC(=O)c1ccc([N+](=O)[O-])cc1)Nc1cccc(S(=O)(=O)N2CCOCC2)c1,-31.7
10,CCOC(=O)c1ccc(NC(=O)CSc2nc(=O)n(CCN3CCOCC3)c3c2CCC3)cc1,-32
11,CCOC(=O)c1ccc(S(=O)(=O)N2CCN(CCC#N)CC2)cc1,-14.7
12,O=C1C=C(NCc2ccc(Cl)cc2)CCC1,-25.2
13,N#CCc1nn(-c2ccccc2)c(N)c1C#N,5.46
14,CCN1CCN(c2ccc(S(=O)(=O)N3CCOCC3)cc2NC(=O)c2ccccc2OC(F)F)CC1,-42.5
15,CN1CCc2c(C#N)c(N3CCCCC3)nc(NCc3ccccc3)c2C1,-2.02
16,Cc1sc2ncnc(NCCc3ccc(S(N)(=O)=O)cc3)c2c1C,12.6
17,Cc1oc(-c2ccc(Cl)cc2)nc1CS(=O)CC(=O)NC1CC1 (centres unmarked),8.75
18,Cl.O=C(CCN1CCCC1)Nc1ccc(Br)cc1,-15.7
19,CN(CC(=O)Nc1ccc(F)c(F)c1F)C(=O)C1CCC1,9.13
20,CCOC(=O)C1CCN(S(=O)(=O)c2ccc3c(c2)CCN3C(=O)C2CCC2)CC1,14.1
